Source: PubChem BioAssay (National Center for Advancing Translational Sciences (NCATS))
Shown are actives, neighbours in structure and some others; about 2.8% of the full set was active somewhere.
PI4K2A block: blocks human PI4K2A kinase activity | purified PI4K2A, ADP-Glo luminescence, 1 h; stronger effect = lower value | hit rate 0.13% among 420,000 | activity change, negative = inhibition, % at 76.9 µM; in the data active means activity change below about -50%; inconclusive means mostly about -30% to -49%;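 further: -100% = wells without enzyme as full effect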
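ADP-Glo luminescence measured ADP generated by PI4K2A enzyme (4 ug/mL before mixing) with 1.2 mM PI substrate (pre-mix) and 300 microM ATP (pre-mix). Tris pH7.5 buffer with MgCl2, Triton X-100; 1 h reaction at ambient temperature.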
Pol beta inh: inhibitors of human DNA polymerase beta. P06746. Pol beta primer extension/strand displacement, fluorescence kinetic. Potency, µM (top dose mostly 114 µM), without a hit: top-dose activity change, negative = inhibition, actives largely listed as inhibitors. hit rate 1.3% among 340,000. AID 485314; further: potency means the concentration at half of the fitted maximal effect; on the % scale 0 is the no-effect control and ±100 the full control effect
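Pol beta (10 nM) was preincubated with compound for 15 min at room temperature. The reaction was then started with 50 nM substrate and read immediately and after a further 10 min at room temperature.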
POLI inh: inhibitors of human DNA polymerase iota | Q9UNA4 | Pol iota fluorescent replication assay, 10 min | Potency, µM (titrated, usually from 115 µM), for the others: at the highest dose activity, negative = inhibition, most hits filed as inhibitors | hit rate 1% among 390,000 | AID 588590; further: potency means the concentration at half of the fitted maximal effect
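Pol iota at 10 nM preincubated 15 min with compounds at room temperature; reaction started with fluorescent substrate, 50 nM final. Fluorescence read kinetically at 0 and 10 min; buffer-only wells as negative control.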
Pol kappa inh: DNA polymerase kappa (human) inhibition; Q9UBT6; purified Pol kappa, fluorescent DNA synthesis assay, 10 min; Potency, µM (doses to about 107 µM), for inactives: at the highest dose activity, negative = inhibition, hits mostly inhibitors; hit rate 0.53% among 400,000; further: potency means the concentration at half of the fitted maximal effect; on the % scale 0 is the no-effect control and ±100 the full control effect
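Activity was followed as the change in fluorescence between reads at 0 and 10 min after starting the reaction with 50 nM substrate. Beforehand, 10 nM polymerase had been preincubated with compound for 15 min at room temperature.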
PI5P4K alpha inh: inhibitors of human PI5P4K alpha; P48426; PI5P4Kalpha enzyme, ADP-Glo luminescence, 60 min; stronger effect = lower value; max response, %; hit rate 1.2% among 330,000; active means max response of -50% or lower; inconclusive means between -30% and -50%; inactive means -30% or higher; further: value at the top dose of about 77 µM; on the % scale 0 is the no-effect control and ±100 the full control effect
Target sequence (P48426 whole entry, looked up): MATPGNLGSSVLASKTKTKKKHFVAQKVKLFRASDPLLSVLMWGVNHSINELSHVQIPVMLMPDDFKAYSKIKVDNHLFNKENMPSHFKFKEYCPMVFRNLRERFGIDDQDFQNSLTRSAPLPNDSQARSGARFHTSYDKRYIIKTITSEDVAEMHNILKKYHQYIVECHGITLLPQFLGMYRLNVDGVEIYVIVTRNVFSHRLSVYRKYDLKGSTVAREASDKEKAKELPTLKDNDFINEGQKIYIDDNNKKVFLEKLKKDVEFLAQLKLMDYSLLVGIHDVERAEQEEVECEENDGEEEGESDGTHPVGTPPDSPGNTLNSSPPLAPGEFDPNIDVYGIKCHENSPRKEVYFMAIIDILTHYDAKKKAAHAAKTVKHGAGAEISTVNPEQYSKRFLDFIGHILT
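Luminescence from ADP-Glo served as readout of PI5P4Kalpha activity in a qHTS format. Reaction: enzyme, substrate, compound, ATP at 5 microM final, 60 min at RT.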
Pol eta inh: inhibitors of human DNA polymerase eta; recombinant Pol eta, fluorescent DNA replication assay; hit rate 1.2% among 390,000; Potency, µM (titrated, usually from 114 µM), inactives show at the highest dose activity change, negative = inhibition, actives largely listed as inhibitors; further: potency means the concentration at half of the fitted maximal effect; on the % scale 0 is the no-effect control and ±100 the full control effect
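Pol eta at 10 nM preincubated with compounds 15 min at room temperature; reaction started with fluorescent substrate (50 nM final) and read kinetically at 0 and 10 min.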
The depositor's hits bear a star; ? = inconclusive; · = no result shown; [ ] = another dose, or the depositor's remark. Unless noted, the call rests on the fitted dose curve; in most records, active means well fitted inhibition curve with a large enough effect; inconclusive means small, poorly fitted or top-dose-only effect, or another doubt; inactive means no such curve, though single readings can be large or run the other way.

SMILES	PI4K2A block	Pol beta inh	POLI inh	Pol kappa inh	PI5P4K alpha inh	Pol eta inh
O=C(CSc1nc2ccccc2c(=O)[nH]1)Nc1ccc([N+](=O)[O-])cc1	1.4	·	62.0%	-4.5%	-14.1	-11.4%
CCCn1c(=O)c2sccc2n2c(CCCC(=O)NCc3ccco3)nnc12	-22.6	?	20µM*	?	?	35.5µM*
O=C(NCc1ccco1)C1CCCN(S(=O)(=O)c2ccc(-n3cnnn3)cc2)C1 (stereo not drawn)	-8.5	25.1µM*	?	?	-26.0	20µM*
CNC(=O)CS(=O)(=O)CC(=O)Nc1cc(OCCOC)c(Cl)cc1Cl	2.0	-0.7%	104.6%	-1.5%	-2.6	-3.3%
CN(C)C(CNS(=O)(=O)c1cc([N+](=O)[O-])ccc1Cl)c1ccco1 (stereo not drawn)	7.7	·	?	-31.2%	-18.2	50.1µM*
CCCCN(CCCC)c1ccc(C=Nc2ccc(/C=C/c3ccnc4ccccc34)cc2)cc1C	·	·	-11.2%	2.0%	·	·
Cc1sc2nc(CN3CCCCC3)nc(Nc3ccc4c(c3)OCCO4)c2c1C	1.1	79.4µM*	54.0%	-8.1%	2.6	-10.1%
CCOC(=O)c1c(N)n(-c2ccc(N)cc2)c2nc3ccccc3nc12	-5.7	?	79.4µM*	1.9%[60.1 µM]	-18.4	-7.1%
CCN(CCO)c1nc(SC)nc2c1sc1nc(-c3ccco3)c3c(c12)CCC3	-0.5	7.08µM*	?	?	19.8	-15.1%
CCOC(=O)c1csc(NC(=O)C2CCCN(S(=O)(=O)c3ccccc3)C2)n1 (stereo not drawn)	2.2	·	·	·	·	·
O=C(/C=C/c1c(F)cccc1Cl)N1CCOCC1	0.4	31.6µM*	17.7%	4.9%	-29.8	-18.6%
O=c1n(Cc2cccc(F)c2)c2ccccc2c2nc(-c3ccccc3)nn12	-8.9	17.0%	25.8%	-3.8%	·	-10.2%
Nc1scc2c(C(=O)N/N=C/c3ccc(Cl)cc3)nn(-c3ccccc3)c(=O)c12	?	22.9%	6.31µM*	?	·	-5.4%
COC(=O)[C@]1(C)CN(C(=O)OC(C)(C)C)C2=C1C(=O)C[C@@](C)(C(=O)OC(C)(C)C)C2	-1.8	·	·	·	·	·
C/C(=N\NC(=O)c1ccc(NS(=O)(=O)c2cccs2)cc1)c1cccs1	-0.2	6.8%	152.7%	-9.9%	-55.9*	-15.0%
CCn1c(SCC(=O)Nc2ccc3c(c2)c2ccccc2n3CC)nnc1-c1ccco1	-14.5	1.7%	?	35.5µM*	·	25.1µM*
Cc1c(N=Cc2cc3c(cc2[N+](=O)[O-])OCO3)cccc1[N+](=O)[O-]	-12.5	·	7.94µM*	44.7µM*	-24.0	?
CNC(=O)c1c(I)c(NC(=O)CCCCC(=O)Nc2c(I)c(C(=O)O)c(I)c(C(=O)NC)c2I)c(I)c(C(=O)O)c1I	-2.0	·	·	·	·	·
CCc1ccc2c(c1)c(=O)c(C(=O)c1ccccc1)cn2CC(=O)Nc1ccc(C)c(Cl)c1	3.1	2.82µM*	-2.2%	-18.9%	·	?
Cc1cccn2c(=O)c3cc(S(=O)(=O)c4ccc(F)cc4)c(=N)n(Cc4ccco4)c3nc12	-17.2	?	11.2µM*	?	-2.0	-8.5%
CCc1ccccc1NC(=O)Cn1nnc(C(=O)NCc2ccccc2Cl)c1N	-0.9	70.8µM*	89.1µM*	?	·	-15.4%
Nc1c(C(=O)NCC(O)c2ccccc2)cnn1-c1ccccc1 (stereo not drawn)	-5.3	·	·	·	·	·
CCOc1ccc2oc(C(=O)NNC(=O)c3ccccc3O)c(C)c2c1	-0.5	·	?	-23.3%	-13.3	79.4µM*
CCOc1ccc(/C=C2\SC(=S)NC2=O)cc1OC	0.9	0.6%	-2.0%	-3.7%	-78.4*	-16.0%
CC(C)NC(=O)N1Cc2cc(C(=O)NC3CCCCC3)nc(-c3cccc(-c4cccnc4)c3)c2[C@@H]1CCO	-4.2	·	·	·	-7.2	·
Cc1ccccc1/C=N/n1c(-c2cc(-c3ccccc3)n[nH]2)n[nH]c1=S	-0.1	?	3.2%	-0.3%	-21.7	-2.1%
CCOC(=O)/C=C1/SCC(=O)N1CC(=O)c1ccc[nH]1	-16.9	·	22.4µM*	-28.6%	?	?
O=S(=O)(Nc1nc2n(n1)C(c1ccc(F)cc1)C=C(c1ccccc1)N2)c1ccccc1 (stereo not drawn)	-1.4	?	30.2%	-2.8%	·	-9.4%
O=C(c1ccc2c(=O)n(Cc3ccc4c(c3)OCO4)c(=S)[nH]c2c1)N1CCN(Cc2ccccc2)CC1	·	·	19.2%	-6.1%	·	·
O=C(Nc1ncnc2sc3c(c12)CCCCC3)c1ccco1	-10.6	7.4%	-4.4%	-7.8%	1.8	22.4µM*
